Results on 84 compounds are retold here after the supplement of paper PMC8183993.

SMILES strings stand for the structures. “And” between values parts separate entries of the source, which are not always exact repeats. Identical values can stand only once. Counter-ions that a name gives are not always drawn. ± gives the standard deviation of the averaged measurements. In all, about 3,100 compounds were measured (“mean cytoplasmic OPP incorporation (global translation) relative to DMSO”: median about 100, lowest 2% from about 56 on). Shown is part of a subset that was picked to be rich in the lowest values.

This assay has as its system U2OS. Put plainly: mean cytoplasmic OPP incorporation (global translation) relative to DMSO (% of DMSO); higher = more protein synthesis. Conditions: 10 µM; 24 h. The method, then: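 Primary image-based screen in U2OS cells: compounds at 10 uM for 24 h, then a 1 h o-propargyl-puromycin (OPP) pulse, click labelling, and high-throughput microscopy. Mean cytoplasmic OPP intensity and nuclei count were normalised to DMSO wells within each plate (DMSO = 100) and averaged over triplicate plates.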
Consider `CNC(=O)c1ccccc1Nc1nc(Nc2ccc(N3CCOCC3)cc2OC)ncc1Cl`, for which the “mean cytoplasmic OPP incorporation” value was determined as 90.7 ± 4.2. With `CCOc1cc(N2CCC(O)CC2)ccc1Nc1ncc2c(n1)N(C)c1ccccc1C(=O)N2C` the figure was 110; with `COc1cc(N2CCC(N)CC2)ccc1Nc1ncc(Cl)c(-c2c[nH]c3ccccc23)n1`, 36.5. In the case of `O=C(/C=C/c1ccc(CN(CCO)CCc2c[nH]c3ccccc23)cc1)NO` [LAQ824 (NVP-LAQ824, Dacinostat)] it was 47.7. In the case of `OCc1c[nH]c2ccccc12` [Indole-3-carbinol] it was 113; in that of `c1ccc2c(Cc3c[nH]c4ccccc34)c[nH]c2c1` [Diindolylmethane], 93.7.

Regarding `CC(C)C[C@H](NC(=O)N[C@H](C(=O)N[C@@H](CCC(N)=O)C(=O)N[C@@H](C)C=O)[C@@H]1CCNC(=N)N1)C(=O)O` [Elastatinal], the “mean cytoplasmic OPP incorporation” value worked out at 98.9.

For the compound `COc1cc(OC)c(C(=O)CCCCN2CCC3(CC2)NC(=O)NC3=O)cc1NS(=O)(=O)c1ccc(C(F)(F)F)cc1`, the “mean cytoplasmic OPP incorporation” value was found to be 129. In the case of `CC1=CC(=O)c2ccccc2C1=O` [Menadione] it was 95.2; in that of `CC1(C)CCC2=C(O1)c1ccccc1C(=O)C2=O`, 110. Take `CC1(C)C(=O)NC2=C1C(=O)C(=O)c1ccccc12`: the “mean cytoplasmic OPP incorporation” value was 59.6 and 42.6. With `c1cc2c(cc1C1CCCCC1)c1c3n2CCNC3CCC1` (centres undefined) [Tetrindole mesylate] the figure was 129. With `C=C(C)[C@@H](CC=C(C)C)C[C@@]12C[C@@H](CC=C(C)C)C(C)(C)[C@@](CC=C(C)C)(C(=O)C(C(=O)c3ccc(O)c(O)c3)=C1O)C2=O` [Garcinol] the figure was 100; with `C[C@@H](NCc1cc(Br)cc2[nH]c(=O)c(=O)[nH]c12)P(=O)(O)O`, 96.4; with `Cc1ccc(C(=O)Nc2cccc(C(F)(F)F)c2)cc1Nc1nc(-c2cccnc2)nc2c1cnn2C`, 145. In the case of `Cc1ccc(C(=O)Nc2ccc(CN3CCN(C)CC3)c(C(F)(F)F)c2)cc1C#Cc1cnc2[nH]ncc2c1` [GZD824 Dimesylate] it was 37.4; in that of `Cc1ccc(NC(=O)c2ccc(CN3CC[C@H](N(C)C)C3)c(C(F)(F)F)c2)cc1Nc1nccc(-c2cncnc2)n1` [Bafetinib (INNO-406)], 118. With `Cc1ccc(C(=O)Nc2ccc(CN3CCN(C)CC3)c(C(F)(F)F)c2)cc1C#Cc1cnc2cccnn12`, the “mean cytoplasmic OPP incorporation” value was 32.7. In the case of `O=C(Cc1ccccc1)Nc1cccc(C(=O)Nc2ccccc2C(=O)O)c1` it was 106.

As for `S=c1ccss1` [1,2-Dithiole-3-thione], the “mean cytoplasmic OPP incorporation” value was determined as 115.

Consider `CC[C@H](C)[C@H](N)C(=O)N1CCSC1` [P32/98 hemifumarate salt], for which the “mean cytoplasmic OPP incorporation” value was determined as 107.

For the compound `C=CC(=O)c1ccc2ccccc2c1`, the “mean cytoplasmic OPP incorporation” value was determined as 100.

On to `NC(=O)c1ccncc1` [Isonicotinamide], for which the “mean cytoplasmic OPP incorporation” value was 109. In the case of `O=C(/C=C/c1ccc2ccccc2n1)c1ccncc1` it was 26.3; in that of `COc1cc2c(NC3CCN(C)CC3)nc(N3CCCN(C)CC3)nc2cc1OCCCN(C)C`, 112; in that of `CCn1nnc2c(N3CCOCC3)nc(-c3ccc(NC(=O)Nc4ccc(C(=O)N5CCN(C)CC5)cc4)cc3)nc21`, 67.6.

With `NC(=O)Nc1sc(-c2ccc(F)cc2)cc1C(N)=O`, the “mean cytoplasmic OPP incorporation” value was determined as 76.5 ± 9.7. With `NC(=O)Nc1cc(-c2cccc(F)c2)sc1C(=O)N[C@H]1CCCNC1` the figure was 25.1; with `Cc1c(C(=O)NC2CCCCC2)sc2nc3ccc(N)cc3n12`, 106; with `C[C@H]1O[C@@H](O[C@H]2[C@@H](O)C[C@H](O[C@H]3[C@@H](O)C[C@H](O[C@H]4CC[C@@]5(C)[C@H](CC[C@@H]6[C@@H]5C[C@@H](O)[C@]5(C)[C@@H](C7=CC(=O)OC7)CC[C@]65O)C4)O[C@@H]3C)O[C@@H]2C)C[C@H](O)[C@@H]1O` [Digoxin], 19.

For `Oc1ccc(-c2nc3cc(O)cc(Br)c3o2)cc1`, the “mean cytoplasmic OPP incorporation” value is 89.5. As for `O=C[C@@H]1CCCN1C(=O)[C@@H]1CCCN1C(=O)OCc1ccccc1` [Z-Prolyl-prolinal], the “mean cytoplasmic OPP incorporation” value turned out to be 98. With `N#C/C(=C\c1ccc(O)c(O)c1)C(=O)NCCCCc1ccccc1` the figure was 87.8.

With `CCCCC[C@H](O)CC(=O)CCc1ccc(O)c(OC)c1` [Gingerol], the “mean cytoplasmic OPP incorporation” value is 102.

Consider `NC(C(=O)O)c1cc(O)cc(O)c1` (racemic), for which the “mean cytoplasmic OPP incorporation” value amounted to 107. Regarding `N[C@@H](Cc1cc(I)c(O)c(I)c1)C(=O)O` [3,5-Diiodo-L-tyrosine], the “mean cytoplasmic OPP incorporation” value was determined as 100. With `CS(=O)(=O)Nc1ccc([N+](=O)[O-])cc1Oc1ccccc1` [Nimesulide] the figure was 97.3 ± 5.5; with `O=[N+]([O-])c1ccc2c(c1)S(=O)(=O)C=C2` [Stattic], 48.5. In the case of `O=C1Nc2ccc([N+](=O)[O-])cc2C1=O` [5-Nitroisatin] it was 104; in that of `O=C(O)c1ccc(-c2ccc3cc(O)c(C45CC6CC(CC(C6)C4)C5)cc3c2)cc1`, 98.8; in that of `Cc1ccc(C(=O)c2cc(/C=C/C(=O)NO)n(C)c2)cc1`, 99.3.

On to `C1CCC(C(CC2CCCCN2)C2CCCCC2)CC1` (centres undefined) [Perhexiline maleate], for which the “mean cytoplasmic OPP incorporation” value came to 53. Take `CNC(C)C1CCC(N)C(OC2C(N)CC(N)C(OC3OCC(C)(O)C(NC)C3O)C2O)O1` (centres undefined) [Gentamycin sulfate (Gentacycol)]: the “mean cytoplasmic OPP incorporation” value is 107. For the compound `NCC1CCN(c2nccc(-c3ccc4ccccc4c3)n2)CC1`, the “mean cytoplasmic OPP incorporation” value came out at 88.3. With `C[C@H]1CC[C@@]2(OC1)O[C@H]1C[C@H]3[C@@H]4CC[C@@H]5C[C@@H](O[C@@H]6O[C@H](CO)[C@H](O)[C@H](O)[C@H]6O[C@@H]6O[C@H](CO)[C@@H](O)[C@H](O)[C@H]6O)CC[C@]5(C)[C@H]4CC[C@]3(C)[C@H]1[C@@H]2C` [Timosaponin A-III] the figure was 111; with `C=CC(=O)Nc1cccc(Sc2nc(Nc3ccc(N4CCN(C)CC4)cc3)ncc2Cl)c1`, 57.4; with `C=CC(=O)Nc1cccc(Oc2nc(Nc3ccc(N4CCN(C)CC4)cc3)ncc2Cl)c1`, 64.9. As for `CNC(=O)c1nn(C)c2c1C(C)(C)Cc1cnc(Nc3ccc(N4CCN(C)CC4)cc3)nc1-2`, the “mean cytoplasmic OPP incorporation” value was 89.3 and 44.9. In the case of `O=C(NC[C@H](O)CN1CCc2ccccc2C1)c1ccnc(NC2CCC2)c1` it was 107. Take `NCCCCCCCCCCNS(=O)(=O)c1cccc2c(Cl)cccc12` [A-7 hydrochloride]: the “mean cytoplasmic OPP incorporation” value was determined as 115. With `CC(C)c1ccc(Cn2ccc3c4c(N)nc(NC5CC5)nc4ccc32)cc1` the figure was 40.1. In the case of `O=C(NCCN1CCCCC1)c1ccc(I)cc1` [N-[2-(Piperidinylamino)ethyl]-4-iodobenzamide] it was 100; in that of `CC(C)n1nc(-c2ccc3oc(N)nc3c2)c2c(N)ncnc21`, 53.5 ± 16.

As for `CC(C)n1nc(-c2cc3cc(O)ccc3[nH]2)c2c(N)ncnc21` [Torkinib (PP242)], the “mean cytoplasmic OPP incorporation” value was 52.5. With `CC(C)(C)n1nc(-c2cccc3ccccc23)c2c(N)ncnc21` [1-Naphthyl PP1] the figure was 93; with `C[C@H](Cn1cnc2c(N)ncnc21)OCP(=O)(O)O` [Tenofovir (Viread)], 99.5; with `Cc1ccccc1-n1c(Cn2nc(-c3cccc(O)c3)c3c(N)ncnc32)nc2cccc(C)c2c1=O`, 102. With `CCO/C(O)=C1\C(C)=NC(c2ccccc2)=C(C(=O)OCc2ccc([N+](=O)[O-])cc2)C1C#Cc1ccccc1` (centres undefined) the figure was 108; with `CC1=C(/C=C/C(C)=C\C=C\C(C)=C\C(=O)O)C(C)(C)CCC1` [9-cis Retinoic acid], 96.4. With `Nc1ccc(CC(CC(=O)O)C(=O)O)cc1` [4-Amino-D, L-benzylsuccinic acid] the figure was 104; with `CC(C)[C@@H](O)CC[C@@H](C)[C@H]1CC[C@H]2[C@@H]3CC=C4C[C@@H](O)CC[C@]4(C)[C@H]3CC[C@]12C` [24(S)-Hydroxycholesterol], 104. On to `Cc1ccc2nc(NCCN)c3ncc(C)n3c2c1`, for which the “mean cytoplasmic OPP incorporation” value came out at 56.1.

In the case of `Cc1ccnc(NS(=O)(=O)c2ccc(NC(=O)Nc3ccc(S(=O)(=O)Nc4nccc(C)n4)cc3)cc2)n1`, the “mean cytoplasmic OPP incorporation” value stood at 96.2.

Turning to `Cc1ncc(-c2ccnc(Nc3ccc(S(C)(=O)=O)cc3)n2)n1C(C)C`, the “mean cytoplasmic OPP incorporation” value worked out at 55.9.

With `Cc1nc(N)sc1-c1ccnc(Nc2ccc(N3CCOCC3)cc2)n1`, the “mean cytoplasmic OPP incorporation” value worked out at 93.4. In the case of `C[C@]12CC[C@@H](O)C[C@@H]1CC[C@@H]1[C@@H]2CC[C@]2(C)C=CC[C@@H]12` [3a, 5a-Androstenol] it was 97.3. With `Cn1cc(C2=C(c3ccc(Cl)cc3Cl)C(=O)NC2=O)c2ccccc21` the figure was 104 and 106; with `CN(C)CCCn1cc(C2=C(c3c[nH]c4ccccc34)C(=O)NC2=O)c2ccccc21`, 90.7 and 79.3; with `Cn1cc(C2=C(c3cn(CCCSC(=N)N)c4ccccc34)C(=O)NC2=O)c2ccccc21` [Ro 31-8220 Mesylate], 30.3. In the case of `Cn1cc(C2=C(c3cn(CCCSC(=N)N)c4ccccc34)C(=O)NC2=O)c2ccccc21` [Ro 31-8220 mesylate] it was 62.4; in that of `CC(=O)C1=C(O)C=C2Oc3c(C(C)=O)c(O)c(C)c(O)c3[C@]2(C)C1=O` [Usnic acid], 101. On to `CC(=Nc1ccccc1N)c1c(C)cc(=O)n(O)c1O`, for which the “mean cytoplasmic OPP incorporation” value worked out at 95.7.

As for `COc1cccc(-c2cc(NCc3ccc4c(c3)OCO4)nc(N)n2)c1`, the “mean cytoplasmic OPP incorporation” value is 92.3. With `CNCCN1CCC(OCc2ccccc2)CC1` the figure was 111; with `O=C(CCCCCCC(=O)Nc1ccccc1)NO` [Vorinostat], 41.9; with `Nc1ccccc1NC(=O)CCCCCCC(=O)Nc1ccccc1`, 92.9.

For the compound `O=C(CCCCCCC(=O)Nc1cccnc1)NO` [Pyroxamide], the “mean cytoplasmic OPP incorporation” value stood at 65.9. Take `CSCCC(C=O)NC(=O)C(CC(C)C)NC(=O)[C@H](CC(C)C)NC(C)=O` (some centres undefined) [Calpain Inhibitor II (ALLM)]: the “mean cytoplasmic OPP incorporation” value came to 109. With `COC1CCC(C(=O)c2ccc3nc4c(cc3c2)CCCO4)CC1` (centres undefined) the figure was 98.8; with `N#CC[C@H](C1CCCC1)n1cc(-c2ncnc3[nH]ccc23)cn1`, 83.53 ± 0.64; with `C=CC(=O)N1CCC[C@@H](n2nc(-c3ccc(Oc4ccccc4)cc3)c3c(N)ncnc32)C1`, 105 ± 2.3.

For the compound `Nc1ncnc2c1c(-c1cnc3[nH]ccc3c1)nn2C1CCCC1`, the “mean cytoplasmic OPP incorporation” value is 44.2. In the case of `COc1cccc(/C=N/N=C/c2cccc(OC)c2)c1` it was 99.7; in that of `CC1=C(/C=C/C(C)=C/C=C/C(C)=C\CO)C(C)(C)CCC1` [13-cis-Retinol], 90.9.
